SMN2 splice enh: SMN2 splice variant enhancement; HEK293 SMN2-luciferase splicing reporter, luminescence, 30-36 h; Potency, µM (highest dose often 46.1 µM), without a hit: at the highest dose activity change, positive = activation, actives largely listed as activators; 210,000 tested, 2.8% active; also: % of control where 0% means no effect; nearly all actives have a fitted effect of over 55% in size
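qHTS luciferase splicing reporter: luminescence rises when SMN2 exon 7 is included in transfected HEK293 cells. Compound exposure lasted 30-36 h at 37C, with 4.5 mM final sodium butyrate as control, followed by a ONE-Glo read.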
ELG1 genotox: inducers of genotoxicity in HEK293T ELG1-luciferase cells. 330,000 tested, 1.3% active. HEK293T ELG1-luciferase reporter, luminescence, 16 h. Potency, µM (highest dose often 46 µM), for the others: at the top dose activity change, positive = activation, actives largely listed as activators. AID 504466; also: % of control where 0% means no effect; nearly all actives have a fitted effect of over 60% in size
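Screening used a luciferase reporter fused to human ELG1 in HEK293T cells. Luminescence was read on a CCD plate imager after 16 hr exposure and 30 min ONE-Glo incubation.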
p53 reactivation: mutant p53 re-activation in reporter cells; H1299 p53-A138V BP100-luciferase reporter, luminescence, 24 h; Potency, µM (titrated, usually from 92.2 µM), for inactives: at the top dose activity change, positive = activation, hits mostly activators; 320,000 tested, 0.063% active; also: % of control where 0% means no effect; nearly all actives have a fitted effect of over 45% in size
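H1299 (p53-null), stable ts p53-A138V + BP100-Luc; 1000 cells/well, Opti-MEM/10% FBS; cpd 4 pt, 1:5; 24 h, 37 deg C, 5% CO2; detection reagent 10 min RT; luminescence.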
NPC1 promoter act: NPC1 promoter activation | Potency, µM (titrated, usually from 9.22 µM), for the others: at the highest dose activation, usual class: activators | Huh7 NPC1 promoter luciferase reporter, 24 h | AID 485313 | 320,000 tested, 2.4% active; also: % of control where 0% means no effect; nearly all actives have a fitted effect of over 60% in size
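Readout is luciferase luminescence, reflecting NPC1 promoter activation in stably transfected Huh7 cells after 24 h compound exposure at 37 °C in reduced-serum medium with 10% FBS.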
Rab9 prom act: Rab9 promoter activation | Huh7 Rab9 promoter-luciferase reporter, luminescence, 24 h | Potency, µM (highest dose often 9.22 µM), for the others: at the top dose activation, negative = inhibition, usual class: activators | 320,000 tested, 2.8% active | AID 485297; also: % of control where 0% means no effect; nearly all actives have a fitted effect of over 60% in size
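Using Huh7 cells stably transfected with Rab9 promoter–luciferase, compounds were incubated 24 h at 37 °C, 5% CO2; luciferase luminescence was read 10 min after reagent addition.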
FLuc counter: counter-screen for miR-21 project: firefly luciferase inhibitors or activators; P08659; purified FLuc, Km substrates, luminescence inhibition; Potency, µM (highest dose often 57.5 µM), for the others: at the highest dose activity change, negative = inhibition, usual class: inhibitors; 360,000 tested, 6.9% active; AID 588342;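 also: plate controls were vehicle for no effect and reference inhibitor for full effect; nearly all actives have a fitted effect of over 55% in size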
Target sequence (P08659 whole entry, looked up): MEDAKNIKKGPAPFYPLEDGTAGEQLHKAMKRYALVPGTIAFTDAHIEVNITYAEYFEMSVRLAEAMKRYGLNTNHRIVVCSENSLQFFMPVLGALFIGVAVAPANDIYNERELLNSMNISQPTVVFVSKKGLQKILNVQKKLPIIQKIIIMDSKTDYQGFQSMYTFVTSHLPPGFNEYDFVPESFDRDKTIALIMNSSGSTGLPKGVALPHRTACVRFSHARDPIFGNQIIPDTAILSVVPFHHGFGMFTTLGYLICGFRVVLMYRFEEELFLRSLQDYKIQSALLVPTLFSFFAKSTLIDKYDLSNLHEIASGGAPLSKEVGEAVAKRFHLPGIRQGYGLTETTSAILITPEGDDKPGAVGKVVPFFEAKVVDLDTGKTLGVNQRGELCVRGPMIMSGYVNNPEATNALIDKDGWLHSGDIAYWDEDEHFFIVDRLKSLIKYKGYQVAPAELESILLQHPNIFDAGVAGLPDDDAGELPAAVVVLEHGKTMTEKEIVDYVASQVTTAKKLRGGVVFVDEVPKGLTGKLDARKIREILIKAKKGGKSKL
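Biochemical qHTS of compounds, final roughly 60 µM downward over six points, against 10 nM purified firefly luciferase using Km concentrations of substrates (10 uM D-luciferin, 10 uM ATP) in Tris acetate pH 7.5 buffer; luminescence output.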
Numbers without * were called inactive; ? = inconclusive; · = not tested or not shown; ! = repeats disagree; [ ] = dose if it differs, or a comment. In the library only some 7.3% were active in any assay of this set; here they are far more common. Calls follow the shape of the dose curve; as a rule, active = well fitted curve in the direction sought with a large enough effect; inconclusive = small, poorly fitted or top-dose-only effect, or another doubt; inactive = no such curve, though single readings can be large; an effect the other way counts as inactive or inconclusive. Potency is read from the fitted curve at half-maximal effect.

SMILES	SMN2 splice enh	ELG1 genotox	p53 reactivation	NPC1 promoter act	Rab9 prom act	FLuc counter
COc1ccc(/C(N)=N/OC(=O)c2ccc(Br)o2)cc1	·	?	?	?	?	6µM*
COc1ccccc1-n1cnc2cc(NC(=O)c3ccco3)ccc21	10µM*	?	6%	-13%	-6%	?
COc1ccc(-c2cc(=O)c3ccccc3s2)cc1	4µM*	2.3µM*	?	1.4µM*	0.89µM*	1.1µM*
CCNC(=O)NC(=O)C(C)Oc1ccc(Br)cc1Br (configuration not stated)	?	?	0%	10%	23%	17µM*
O=C(NCc1ccccn1)Nc1ccc(Br)cc1Cl	·	?	9%	?	?	?
CC1(C(=O)OCC(=O)Nc2ccccc2Cl)CC1(Cl)Cl (configuration not stated)	17%	9%	2%	5%	?	?
COc1ccc2c(=O)c(N3C(=O)c4ccccc4C3=O)coc2c1	-16%	6%	3%	6%	9%	?
Cc1cc(OCc2cc(C(=O)NC(C)c3c(C)nn(C)c3C)no2)cc(C)c1Cl (configuration not stated)	·	?	10%	2.5µM*	2.2µM*	6.7µM*
COc1ccc(CN(C(=O)c2oc3ccccc3c2C)C2CCS(=O)(=O)C2)cc1OC (configuration not stated)	11µM*	-4%	-11%	-2%	-1%	8%
c1ccc2c(-c3nc(-c4ccncc4)no3)cccc2c1	?	?	?	?	?	11µM*
C=N[C@H](C(=O)N[C@@H]1C(=O)N2[C@@H]1SC(C)(C)[C@@H]2C(=O)O)c1ccccc1	-8%[20.6 µM]	·	·	·	·	·
CCOC(=O)Cc1c(C)nc2c(-c3ccc(Cl)cc3)c(C)[nH]n2c1=O	-5%	-10%	3%	5%	-10%	0%
COc1cccc2c1C(=O)c1c(O)c3c(c(O)c1C2=O)C[C@](O)(C(=O)CO)C[C@H]3O[C@@H]1C[C@H](N)[C@H](O)[C@H](C)O1	80%[20.6 µM]	·	·	·	·	·
CCCCOC(=O)Oc1ccc2c(=O)c(Oc3cc(C)cc(C)c3)coc2c1	-7%	-3%	-8%	-3%	-2%	-7%
Cc1ccc2c(cnn2C(=O)CCCC(=O)NCc2ccc(F)cc2)c1	·	-8%	17%	7%	29%	13µM*
O=C(CCCc1ccccc1)N1CCc2ccccc21	11µM*	2.1µM*	?	1.1µM*	0.45µM*	2.1µM*
O=C(O)[C@@H]1[C@@H](C(=O)O)[C@@]23CCCC2=C2CC[C@@]3(C(=O)O)[C@@]3(C(=O)O)C[C@@]213	-7%[9.22 µM]	·	·	·	·	·
CC1=C(C(=O)N2CCCCC2)C(c2cccc(Cl)c2)n2c(nc3ccccc32)N1 (configuration not stated)	-5%	·	·	·	·	-1%
O=C(Nc1ccc(NC(=O)C2CC2)cn1)c1ccccc1	·	?	17%	0.32µM*	0.35µM*	2.7µM*
CCOc1ccc(N2Cc3ncccc3C2=O)cc1	10µM*	?	4%	3.2µM*	2.5µM*	13µM*
O=C(N/N=C/c1cccnc1)c1ccc(O)cc1	·	2%	26%	12%	3%	?
Cc1c(Cl)cccc1NC(=O)Nc1c[nH]c(=O)[nH]c1=O	·	·	·	·	·	-7%
O=C(Nc1ccc2ccccc2c1)c1cccc([N+](=O)[O-])c1	·	?	4%	?	?	12µM*
O=C(CCCN1C(=O)/C(=C/c2cccs2)SC1=S)NNC(=O)c1ccccc1O	-9%	9%	-3%	-8%	-1%	-2%
N#Cc1c(SCC(=O)Nc2nc3ccccc3s2)sc2c(O)cc(=O)[nH]c12	·	1%	?	1%	17%	2.4µM*
Cc1ccnc(NC(=S)NC(=O)c2ccco2)c1	88%	?	26%	2µM*	2µM*	12µM*
O=C(Nc1nc(-c2ccc(F)cc2)cs1)C1CCN(C(=O)c2ccc(F)cc2)CC1	·	-9%	-9%	-17%	-16%	-12%
COc1ccc(Cl)cc1NC(=O)C(=O)N/N=C/c1cc(C)n(-c2ccc(C)cc2)c1C	9%	1%	1%	-3%	-1%	3.4µM*
Cc1cc(/C=C(\C#N)c2nnc(N3CCOCC3)n2-c2ccccc2)c(C)n1-c1ccccc1	-18%	1%	-3%	0%	-7%	17µM*
